From the supplement of paper PMC6763611 come the findings set out here.

Bounds are passed on as bounds.

For the first assay, the system named is Plasmodium falciparum NF54. As to the kind of experiment: growth inhibition relative to untreated control; higher = more inhibition. Particulars: 1 µM; minimal medium (MM); 72 h. The procedure, abridged:
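Ring-stage P. falciparum NF54 parasites at 1% hematocrit and 1% parasitemia were dispensed at 100 μL/well into dark 96-well half-area plates and given a single dose of test compound at 5 μM or 1 μM for 72 h at 37 °C. Incubation took place in minimal RPMI, either alone or supplemented with the chorismate end-products folate (2.2 μM), pABA (7.3 μM), pHBA (7.3 μM), tyrosine (111 μM), phenylalanine (90 μM) and tryptophan. Growth inhibition was determined with SYBR Green relative to untreated wells, using uninfected erythrocytes for background.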
For `O=C(NCc1ccco1)N1CCN(Cc2ccc(Cl)s2)CC1`, the growth inhibition stood at 2.55%.

Compound `Cc1nn2c(=O)c3c([nH]c2c1-c1ccc(Cl)cc1)CCCC3` had a growth inhibition of 22.1%.

With `O=C(Cn1ccnc1[N+](=O)[O-])NCc1ccccc1`, the growth inhibition was under 0%.

In turn, `O=C(Nc1cccc(-c2ccc(NCCCN3CCCC3)nc2)c1)c1ccccc1` showed a growth inhibition of over 100%.

Compound `CCOC(=O)NC(=O)c1ccsc1NC(=O)c1nc2ccccc2s1` yielded a growth inhibition of under 0%.

As to `CCN(CC)S(=O)(=O)c1ccc(Cl)c(C(=O)Nc2ccc3nc(C)sc3c2)c1`, the growth inhibition is 96.2%.

With `COc1ccc(Nc2ccccc2NC(=O)c2ccc(O)nc2)cc1`, the growth inhibition is under 0%.

The compound `COc1ccc(C2=NN(C3CCCCCC3)C(=O)[C@@H]3CC=CC[C@H]23)cc1OCCCCOc1ccc(-c2nnn[nH]2)cc1` registered a growth inhibition of 16.4%.

Take `CCOc1ccc(OCC(=O)Nc2cc(C)cc(C)c2)cc1`: the growth inhibition was under 0%.

Compound `Cc1cc(OCC(=O)Nc2ccc(C(C)C)cc2)n(C)c(=O)c1C#N` had a growth inhibition of 33%.

For `Cc1cc(Cl)c(S(=O)(=O)N2CCCC2)cc1OCC(=O)NC1CCCCC1`, the growth inhibition is 100%.

Compound `COC(=O)c1c(NC(=O)c2cc3ccccc3oc2=O)sc2c1CCN(Cc1ccccc1)C2` gave a growth inhibition of 8.51%.

With `Nc1nccc2ccc(Oc3ccncc3)cc12`, the growth inhibition was determined as 64%.

Turning to `CC1=Nc2ccc(Cl)cc2C(c2ccccc2)N1CCNC(=O)CN(C)C` (stereo unspecified), the growth inhibition was 19%.

`CCc1c(C)nc(-n2nc(C)cc2NC(=O)c2ccccc2SC)[nH]c1=O` had a growth inhibition of 60.2%.

For the compound `CC(C)(C)OC(=O)N1CCN(c2cc(-c3ccc(Oc4ccccc4)cc3)n[nH]2)CC1`, the growth inhibition was found to be 18%.

The compound `CC(C)c1ncc(-c2ccncc2)c([C@H]2CC[C@H](CNC(=O)c3cccnc3)CC2)n1` returned a growth inhibition of 76%.

`COc1ccc(C2CC(c3cccs3)=NN2C(=O)c2ccco2)cc1OC` (stereo unspecified): the growth inhibition was determined as 89.5%.

Turning to `CNC(=O)c1nn(C)c2c1C(C)(C)Cc1cnc(Nc3ccc(N4CCN(C)CC4)cc3)nc1-2`, the growth inhibition amounted to 73.6%.

In turn, `C[C@H](C(N)=O)N1CCCC[C@H]1c1ccc(OCc2cccc(F)c2)cc1` registered a growth inhibition of 3.3%.

In turn, `O=C(Nc1cccnc1)c1c(O)c2cccc3c2n(c1=O)CC3` showed a growth inhibition of 21.1%.

In turn, `COc1ccc(-c2cnc3cnc(-c4cccc(OC(C)C)c4)cn23)cc1` gave a growth inhibition of 34.1%.

Compound `O=C(NC1CC1)c1ccc(N2CCC(Cc3ccccc3)CC2)nc1` returned a growth inhibition of 91.8%.

Consider `CCN(CC)S(=O)(=O)c1ccc(C(=O)Nc2cc(C)nn2-c2nc(C)c(C)c(=O)[nH]2)cc1`, for which the growth inhibition amounted to 10.2%.

Regarding `Nc1ncc(Br)cc1-c1nc2cc(Cl)cnc2[nH]1`, the growth inhibition was under 0%.

In the case of `Cc1ccccc1CN1CCC(O)(c2ccc(Cl)c(C(F)(F)F)c2)CC1`, the growth inhibition worked out at 30%.

Compound `NCCCC(N)(C(=O)O)C(F)F` (stereo unspecified) displayed a growth inhibition of under 0%.

Regarding `COc1ccccc1OCCCCn1c(C2CC2)nc2ccccc21`, the growth inhibition is 21.3%.

`CNc1nnc(Sc2cnn(-c3ccccc3)c(=O)c2Cl)s1` came in with a growth inhibition of 16.6%.

Consider `O=C(NCCc1ccccc1)c1cc(-c2cccnc2)cnc1NCC1CC1`, for which the growth inhibition is over 100%.

Take `c1ccc(-c2[nH]c3ccccc3c2C(c2ccccn2)N2CCCC2)cc1` (stereo unspecified): the growth inhibition is 5.9%.

For `CC(C)(C)c1cc(C(=O)N2CCN(c3nccnc3C#N)CC2)n(Cc2ccccc2)n1`, the growth inhibition is over 100%.

The compound `CCCNC(=O)N1CCC2(CC1)CC(=O)c1cc(C)ccc1O2` registered a growth inhibition of 76.5%.

The compound `O=C(Nc1nnc(-c2ccc(Cl)cc2)o1)c1cccc(C(F)(F)F)c1` returned a growth inhibition of 33%.

Compound `COC(=O)c1ccc(F)cc1NS(=O)(=O)c1cccc(-c2cnn(Cc3ccccc3)c2)c1` returned a growth inhibition of 37.7%.

As for `Cc1ccc(S(=O)(=O)Nc2ccc(CN3CCN(C(=O)c4cccc(C#N)c4)CC3)cc2)cc1`, the growth inhibition is 5.35%.

For `CN1CCN(CCCOc2ncc(Nc3ncc(-c4ccc(C(F)(F)F)c(F)c4)nc3C(N)=O)cn2)CC1`, the growth inhibition was over 100%.

`c1csc(-c2cnc3sc(NCC4CCOCC4)nn23)c1` came in with a growth inhibition of 68.8%.

Still in this assay, the particulars now being: 5 µM; MM + chorismate end-products (CM screening medium); 72 h.
With `O=C(NCc1ccco1)N1CCN(Cc2ccc(Cl)s2)CC1`, the growth inhibition worked out at 21%.

Turning to `Cc1nn2c(=O)c3c([nH]c2c1-c1ccc(Cl)cc1)CCCC3`, the growth inhibition came out at 7.72%.

Take `O=C(Cn1ccnc1[N+](=O)[O-])NCc1ccccc1`: the growth inhibition turned out to be 0.641%.

Regarding `O=C(Nc1cccc(-c2ccc(NCCCN3CCCC3)nc2)c1)c1ccccc1`, the growth inhibition is 63.2%.

With `CCOC(=O)NC(=O)c1ccsc1NC(=O)c1nc2ccccc2s1`, the growth inhibition is under 0%.

Regarding `CCN(CC)S(=O)(=O)c1ccc(Cl)c(C(=O)Nc2ccc3nc(C)sc3c2)c1`, the growth inhibition is 91.3%.

Turning to `COc1ccc(Nc2ccccc2NC(=O)c2ccc(O)nc2)cc1`, the growth inhibition was under 0%.

Turning to `COc1ccc(C2=NN(C3CCCCCC3)C(=O)[C@@H]3CC=CC[C@H]23)cc1OCCCCOc1ccc(-c2nnn[nH]2)cc1`, the growth inhibition came to 44.9%.

Regarding `CCOc1ccc(OCC(=O)Nc2cc(C)cc(C)c2)cc1`, the growth inhibition was 32.1%.

As for `Cc1cc(OCC(=O)Nc2ccc(C(C)C)cc2)n(C)c(=O)c1C#N`, the growth inhibition came out at 18.4%.

Regarding `Cc1cc(Cl)c(S(=O)(=O)N2CCCC2)cc1OCC(=O)NC1CCCCC1`, the growth inhibition is 82.3%.

On to `COC(=O)c1c(NC(=O)c2cc3ccccc3oc2=O)sc2c1CCN(Cc1ccccc1)C2`, for which the growth inhibition is 5.7%.

In the case of `Nc1nccc2ccc(Oc3ccncc3)cc12`, the growth inhibition amounted to 68.2%.

Take `CC1=Nc2ccc(Cl)cc2C(c2ccccc2)N1CCNC(=O)CN(C)C` (stereo unspecified): the growth inhibition is over 100%.

Turning to `CCc1c(C)nc(-n2nc(C)cc2NC(=O)c2ccccc2SC)[nH]c1=O`, the growth inhibition is 86.1%.

Consider `CC(C)(C)OC(=O)N1CCN(c2cc(-c3ccc(Oc4ccccc4)cc3)n[nH]2)CC1`, for which the growth inhibition came out at 64.8%.

In the case of `CC(C)c1ncc(-c2ccncc2)c([C@H]2CC[C@H](CNC(=O)c3cccnc3)CC2)n1`, the growth inhibition was 92.5%.

Consider `COc1ccc(C2CC(c3cccs3)=NN2C(=O)c2ccco2)cc1OC` (stereo unspecified), for which the growth inhibition amounted to 91.4%.

Consider `CNC(=O)c1nn(C)c2c1C(C)(C)Cc1cnc(Nc3ccc(N4CCN(C)CC4)cc3)nc1-2`, for which the growth inhibition amounted to 88%.

Regarding `C[C@H](C(N)=O)N1CCCC[C@H]1c1ccc(OCc2cccc(F)c2)cc1`, the growth inhibition is under 0%.

`O=C(Nc1cccnc1)c1c(O)c2cccc3c2n(c1=O)CC3`: the growth inhibition turned out to be 4.63%.

Regarding `COc1ccc(-c2cnc3cnc(-c4cccc(OC(C)C)c4)cn23)cc1`, the growth inhibition was under 0%.

On to `O=C(NC1CC1)c1ccc(N2CCC(Cc3ccccc3)CC2)nc1`, for which the growth inhibition is 95.7%.

For the compound `CCN(CC)S(=O)(=O)c1ccc(C(=O)Nc2cc(C)nn2-c2nc(C)c(C)c(=O)[nH]2)cc1`, the growth inhibition was determined as 78.9%.

As for `Nc1ncc(Br)cc1-c1nc2cc(Cl)cnc2[nH]1`, the growth inhibition worked out at 67.3%.

As to `Cc1ccccc1CN1CCC(O)(c2ccc(Cl)c(C(F)(F)F)c2)CC1`, the growth inhibition amounted to 82.6%.

On to `NCCCC(N)(C(=O)O)C(F)F` (stereo unspecified), for which the growth inhibition is under 0%.

With `COc1ccccc1OCCCCn1c(C2CC2)nc2ccccc21`, the growth inhibition is 74.9%.

For the compound `CNc1nnc(Sc2cnn(-c3ccccc3)c(=O)c2Cl)s1`, the growth inhibition amounted to 79.8%.

As for `O=C(NCCc1ccccc1)c1cc(-c2cccnc2)cnc1NCC1CC1`, the growth inhibition came to 59.2%.

With `c1ccc(-c2[nH]c3ccccc3c2C(c2ccccn2)N2CCCC2)cc1` (stereo unspecified), the growth inhibition came out at 43.6%.

`CC(C)(C)c1cc(C(=O)N2CCN(c3nccnc3C#N)CC2)n(Cc2ccccc2)n1`: the growth inhibition was 92.9%.

Turning to `CCCNC(=O)N1CCC2(CC1)CC(=O)c1cc(C)ccc1O2`, the growth inhibition came to 86.4%.

Regarding `O=C(Nc1nnc(-c2ccc(Cl)cc2)o1)c1cccc(C(F)(F)F)c1`, the growth inhibition worked out at 42.7%.

As for `COC(=O)c1ccc(F)cc1NS(=O)(=O)c1cccc(-c2cnn(Cc3ccccc3)c2)c1`, the growth inhibition stood at 9.57%.

Regarding `Cc1ccc(S(=O)(=O)Nc2ccc(CN3CCN(C(=O)c4cccc(C#N)c4)CC3)cc2)cc1`, the growth inhibition came to 42.7%.

For `CN1CCN(CCCOc2ncc(Nc3ncc(-c4ccc(C(F)(F)F)c(F)c4)nc3C(N)=O)cn2)CC1`, the growth inhibition was over 100%.

As for `c1csc(-c2cnc3sc(NCC4CCOCC4)nn23)c1`, the growth inhibition was over 100%.
